The source of these data is PubChem BioAssay (NCI).

Experiment in all cases: NCI-60 one-dose screen, 48 h (100 = growth as untreated, 0 = no growth, -100 = all killed)
For one experiment, the system named is HCT-15 colon. As to conditions: 10 µM.
The subject of another experiment is HT29 colon. As to conditions: 10 µM.
The test system of another experiment is SNB-75 CNS. As to conditions: 10 µM.
In another experiment the test system is SNB-19 CNS. As to conditions: 10 µM.
A further experiment concerns U251 CNS. The conditions noted are these: 10 µM.
The next experiment relates to PC-3 prostate. As to conditions: 10 µM.
A further experiment concerns SK-MEL-5 melanoma. As to conditions: 10 µM.
A further experiment relates to UACC-62 melanoma. As to conditions: 10 µM unless noted.
The subject of another experiment is LOX IMVI melanoma. As to conditions: 10 µM.
In a further experiment the test system is SK-MEL-28 melanoma. As to conditions: 10 µM.
The test system of the next experiment is EKVX NSCLC. As to conditions: 10 µM.
The subject of the next experiment is SN12C renal. As to conditions: 10 µM.
The test system of the next experiment is UO-31 renal. The conditions noted are these: 10 µM.
The next experiment deals with TK-10 renal. The conditions noted are these: 10 µM unless noted.
Another experiment deals with ACHN renal. As to conditions: 10 µM.
Another experiment has as its system CAKI-1 renal. The conditions noted are these: 10 µM.
For the next experiment, the system named is CCRF-CEM leukemia. As to conditions: 10 µM.
For another experiment, the system named is MOLT-4 leukemia. As to conditions: 10 µM.
The test system of another experiment is A498 renal. As to conditions: 10 µM.
A further experiment relates to SK-MEL-2 melanoma. As to conditions: 10 µM.

The panel holds about 83,000 compounds, 20% with a hit somewhere; the sample as a whole holds those more often.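 Results are percent growth after 48 hours of single-concentration exposure. 100 means growth as in untreated cells, lower positive values show inhibition; negative values down to -100 show cell death.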 A number with no mark means an inactive call. Active and inactive are the calls of the source. How the source made its calls: active means growth percent below 10; inactive means the rest.

Turning to `CC(=O)OC(C(=O)O)c1ccccc1` (configuration not stated), the growth in the experiment on HCT-15 colon was 111%; in the experiment with HT29 colon, 104%; in the experiment with SNB-75 CNS, 116%; in the experiment on SNB-19 CNS, 115%; in the experiment with U251 CNS, 109%; in the experiment on PC-3 prostate, 91%. Besides, the growth in the experiment with SK-MEL-5 melanoma was 105%; in the experiment with UACC-62 melanoma, 112%; with LOX IMVI melanoma it was 105%; in the experiment with SK-MEL-28 melanoma, 119%; with EKVX NSCLC, 111%; in the experiment on SN12C renal, 101%. For the same molecule, the growth is 126% with UO-31 renal; 117% in the experiment on TK-10 renal; 106% in the experiment on ACHN renal; 104% in the experiment on CAKI-1 renal; 86% in the experiment on CCRF-CEM leukemia; 95.5% in the experiment on MOLT-4 leukemia.

For `CCCCC(=O)c1ccc(OC)cc1`, the growth is 91.3% with HCT-15 colon; 107% in the experiment with HT29 colon; 101% with SNB-75 CNS; 104% in the experiment on SNB-19 CNS; 97.9% in the experiment with U251 CNS; 110% with PC-3 prostate. The growth is 96.5% in the experiment with SK-MEL-5 melanoma; 111% with UACC-62 melanoma; 102% with LOX IMVI melanoma; 111% with SK-MEL-28 melanoma; 105% in the experiment with SN12C renal; 97% with UO-31 renal. The growth was 96.3% with ACHN renal; 99.2% with CAKI-1 renal; 84.1% in the experiment with A498 renal; 92.1% in the experiment with CCRF-CEM leukemia; 104% in the experiment with MOLT-4 leukemia.

Consider `CCOC(=O)C(CCC(C)C)C(=O)OCC`, for which the growth is 104% in the experiment on HCT-15 colon; 94.4% in the experiment on HT29 colon; 94.6% in the experiment with SNB-75 CNS; 109% in the experiment with SNB-19 CNS; 101% in the experiment with U251 CNS; 107% in the experiment on PC-3 prostate. Moreover, the growth with SK-MEL-5 melanoma is 102%; with UACC-62 melanoma it was 101%; with SK-MEL-28 melanoma, 107%; in the experiment on SK-MEL-2 melanoma, 97.5%; with EKVX NSCLC, 99.3%; with SN12C renal it was 109%. The growth with UO-31 renal is 84.7%; in the experiment with TK-10 renal, 86.8%; in the experiment on ACHN renal, 101%; in the experiment on CAKI-1 renal, 100%; with A498 renal, 91.3%; in the experiment with CCRF-CEM leukemia it was 99.9%. The growth with MOLT-4 leukemia was 83.8%.

As to `N#CC1(Nc2ccc3c4c(cccc24)CC3)CCCCC1`, the growth in the experiment on HCT-15 colon is 106%; with HT29 colon it was 89.1%; in the experiment with SNB-75 CNS, 78.6%; with SNB-19 CNS, 107%; with U251 CNS, 99.8%; with PC-3 prostate, 90.8%. The growth was 91.6% in the experiment on SK-MEL-5 melanoma; 106% in the experiment with UACC-62 melanoma; 103% in the experiment with SK-MEL-28 melanoma; 90.3% in the experiment on SK-MEL-2 melanoma; 102% in the experiment on EKVX NSCLC; 92.7% in the experiment with SN12C renal. Moreover, the growth in the experiment with UO-31 renal is 55.6%; with TK-10 renal, 102%; in the experiment on ACHN renal it was 101%; in the experiment on CAKI-1 renal it was 74.8%; in the experiment on CCRF-CEM leukemia, 59%; in the experiment with MOLT-4 leukemia, 70.1%.

For the molecule `COC(=O)Nc1nc2ccc(C(=O)c3cccs3)cc2[nH]1`, the growth was 10.8% with HCT-15 colon; 2.02% (active) in the experiment with HT29 colon; 32.8% in the experiment with SNB-75 CNS; 29.9% with SNB-19 CNS; 16.6% in the experiment on U251 CNS; 22.7% with PC-3 prostate. Also, the growth in the experiment with SK-MEL-5 melanoma is -21.1% (active); in the experiment on UACC-62 melanoma it was 34.2%; in the experiment with LOX IMVI melanoma, 28.4%; with SK-MEL-28 melanoma, 56.3%; in the experiment on EKVX NSCLC, 37.8%; with SN12C renal, 29.6%. The growth with UO-31 renal is 48.8%; in the experiment on TK-10 renal, 61.6%; with ACHN renal, 40.5%; in the experiment on CAKI-1 renal, 19.8%; in the experiment with A498 renal, -1.63% (active); with CCRF-CEM leukemia, 6.93% (active). Besides, the growth in the experiment with MOLT-4 leukemia was -13.6% (active).

Take `CC(C)(O)C#CC#CC(C)(C)O`: the growth in the experiment on HCT-15 colon is 97.7%; in the experiment on HT29 colon, 97.8%; in the experiment on SNB-75 CNS it was 94%; with SNB-19 CNS it was 112%; in the experiment with U251 CNS, 98%; with PC-3 prostate it was 99.3%. The growth was 99% in the experiment on SK-MEL-5 melanoma; 111% in the experiment with UACC-62 melanoma; 99.4% in the experiment on SK-MEL-28 melanoma; 103% in the experiment with SK-MEL-2 melanoma; 99.5% in the experiment on EKVX NSCLC; 109% with SN12C renal. Besides, the growth in the experiment with UO-31 renal was 99.1%; with TK-10 renal, 95.6%; with ACHN renal it was 98.8%; in the experiment with CAKI-1 renal it was 97.5%; in the experiment on A498 renal, 93.6%; in the experiment with CCRF-CEM leukemia, 98.6%. The growth with MOLT-4 leukemia was 90.7%.

As to `N#C/C(=C\c1cc(O)c(O)c(O)c1)C(N)=O`, the growth in the experiment on HCT-15 colon is 88.6%; with HT29 colon, 103%; in the experiment with SNB-75 CNS, -17.7% (active); in the experiment on SNB-19 CNS, 101%; in the experiment with U251 CNS, 93%; with PC-3 prostate, 46.5%. For the same molecule, the growth with SK-MEL-5 melanoma is 101%; in the experiment with UACC-62 melanoma it was 98.1%; with LOX IMVI melanoma it was 92.3%; with SK-MEL-2 melanoma it was 123%; in the experiment on EKVX NSCLC it was 97.4%; with SN12C renal it was 107%. Moreover, the growth was 110% with UO-31 renal; 116% in the experiment with TK-10 renal; 96.6% in the experiment with ACHN renal; 93.6% in the experiment with CAKI-1 renal; 119% in the experiment with A498 renal; 74% with CCRF-CEM leukemia. Also, the growth with MOLT-4 leukemia is 73.1%.

`CNC(=O)c1ccccc1CC1(O)c2ccccc2Oc2ccccc21`: the growth is 44.6% with HCT-15 colon; 7.73% (active) with HT29 colon; 58.3% in the experiment on SNB-75 CNS; 93% in the experiment with SNB-19 CNS; 47.8% in the experiment with U251 CNS; 35.3% with PC-3 prostate. Also, the growth in the experiment on SK-MEL-5 melanoma was 41.9%; in the experiment with UACC-62 melanoma, 43.6%; with LOX IMVI melanoma, 57.9%; with SK-MEL-28 melanoma, 63.8%; in the experiment with SN12C renal, 80.9%; with UO-31 renal, 57.7%. Further, the growth was 58.9% with TK-10 renal; 54.4% with ACHN renal; 44.8% in the experiment with CAKI-1 renal; 0.171% (active) with A498 renal; 56.4% with CCRF-CEM leukemia; 38.1% with MOLT-4 leukemia.
